Assay outcomes from PubChem.
The full list was thinned out, with hits kept by preference.
KDM5B inh = KDM5B demethylase inhibition | KDM5B demethylase, FDH-coupled NADH fluorescence (FDH is formaldehyde dehydrogenase) | 2.6% of 220,000 active | Potency, µM (titrated, usually from 57.7 µM), usual class: inhibitors | Q9UGL1; active = well fitted inhibition curve with a large enough effect; also: nearly all actives have a fitted effect of over 70% in size
Target sequence (Q9UGL1 whole entry, looked up): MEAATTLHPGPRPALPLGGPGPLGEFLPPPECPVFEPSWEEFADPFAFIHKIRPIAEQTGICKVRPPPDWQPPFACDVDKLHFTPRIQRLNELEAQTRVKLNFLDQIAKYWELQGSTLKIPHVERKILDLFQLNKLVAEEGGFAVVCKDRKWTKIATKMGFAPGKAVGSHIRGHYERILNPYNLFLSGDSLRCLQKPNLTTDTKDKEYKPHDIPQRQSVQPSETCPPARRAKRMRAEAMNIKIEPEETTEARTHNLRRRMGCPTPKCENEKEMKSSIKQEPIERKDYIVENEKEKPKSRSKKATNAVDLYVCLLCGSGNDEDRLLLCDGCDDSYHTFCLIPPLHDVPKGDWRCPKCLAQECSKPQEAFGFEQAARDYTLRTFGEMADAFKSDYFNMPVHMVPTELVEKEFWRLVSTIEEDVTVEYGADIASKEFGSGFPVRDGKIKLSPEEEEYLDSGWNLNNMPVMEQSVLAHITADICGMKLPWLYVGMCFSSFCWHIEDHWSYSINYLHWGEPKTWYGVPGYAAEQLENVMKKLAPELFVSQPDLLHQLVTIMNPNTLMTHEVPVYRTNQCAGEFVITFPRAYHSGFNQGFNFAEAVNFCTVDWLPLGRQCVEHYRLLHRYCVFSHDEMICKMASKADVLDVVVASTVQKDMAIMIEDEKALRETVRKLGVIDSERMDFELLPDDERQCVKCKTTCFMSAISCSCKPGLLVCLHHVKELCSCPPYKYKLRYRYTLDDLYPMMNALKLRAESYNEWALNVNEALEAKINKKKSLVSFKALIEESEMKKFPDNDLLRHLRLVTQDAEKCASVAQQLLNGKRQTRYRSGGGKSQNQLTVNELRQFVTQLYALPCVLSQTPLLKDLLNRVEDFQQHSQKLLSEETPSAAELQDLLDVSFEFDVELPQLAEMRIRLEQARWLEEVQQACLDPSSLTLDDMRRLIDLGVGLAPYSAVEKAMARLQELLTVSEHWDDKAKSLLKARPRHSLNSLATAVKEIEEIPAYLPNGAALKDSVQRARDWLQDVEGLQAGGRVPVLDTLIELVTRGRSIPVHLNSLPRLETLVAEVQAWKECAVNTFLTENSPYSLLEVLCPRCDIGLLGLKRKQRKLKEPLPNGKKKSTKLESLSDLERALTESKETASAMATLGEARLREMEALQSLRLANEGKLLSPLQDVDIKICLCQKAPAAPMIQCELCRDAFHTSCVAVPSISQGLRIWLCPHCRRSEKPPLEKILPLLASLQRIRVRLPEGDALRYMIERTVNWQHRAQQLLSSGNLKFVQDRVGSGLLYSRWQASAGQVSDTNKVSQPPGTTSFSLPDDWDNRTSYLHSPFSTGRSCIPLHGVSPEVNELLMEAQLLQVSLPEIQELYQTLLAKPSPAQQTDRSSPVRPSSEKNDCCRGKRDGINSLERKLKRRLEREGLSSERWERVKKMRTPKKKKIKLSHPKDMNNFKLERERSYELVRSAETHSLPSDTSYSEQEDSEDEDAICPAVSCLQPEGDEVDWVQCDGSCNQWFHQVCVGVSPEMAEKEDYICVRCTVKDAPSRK
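Here, H3K4me3 peptide (12.5 µM in substrate mix) is demethylated by KDM5BΔAP, 200 nM final, after 10 min compound exposure. Formaldehyde product is coupled through FDH (0.25 U/mL in mix) to NADH fluorescence; 30-min ΔRFU feeds dose-response curves.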
Large screens that a line does not name were inactive.

Cc1cc2nc(SCC(=O)Nc3ccc(F)c(Cl)c3)[nH]c(=O)c2[nH]1	none
O=C1NCCN2CC3(CCN(C(=O)Nc4ccc5c(c4)OCCO5)CC3)CC12 (stereo not given)	KDM5B inh 25µM
CC(C)(C)c1ccc(CCC2OCC(C[N+]3(C)CCCCC3)O2)cc1 (stereo not given)	none
CC(C)c1nc2c(c(-c3ccc(Cl)cc3)n1)CCN(Cc1ccnn1C)CC2	none
Cc1cc2[nH]cnc2c(NC(=O)CCc2cc3n(n2)CCNC3)c1C	none
O=C(c1ccc(-c2ncc3cnc(-c4ccccc4)cn23)cc1)N1CCS(=O)(=O)CC1	KDM5B inh 35µM
O=C(NC1CC1)c1cccc(NC(=O)C2CC3CCC2C3)c1 (stereo not given)	none
O=C(CNC(=O)c1cc(F)cc(F)c1)NCCN1CCc2ccccc2C1	none
Cc1ccc(CN2CC(Oc3ccc(-c4noc(-c5cccnc5)n4)cc3)C2)o1	none
CN(C)c1cccc(-c2nc(C3CC(=O)N(c4ccc(F)cc4)C3)no2)c1 (stereo not given)	KDM5B inh 35µM
O=C(N[C@H]1CCN2C(=O)c3cc(-c4ccc(Cl)cc4)ccc3NC(=O)[C@H]12)c1cccs1	KDM5B inh 32µM
CCc1cccc(C)c1-n1nnnc1C1(Nc2ccc3c(c2)OCCO3)CCCC1	none
Cc1ccc2cc(-c3ccccc3)[nH]c2c1	none
O=C1c2cccn2CC(CNS(=O)(=O)Cc2ccccc2)N1Cc1ccccc1 (stereo not given)	none
COc1ccc(C2(C(=O)NC3CCc4n[nH]c(=O)n4CC3)CC2)cc1 (stereo not given)	none
COC[C@@H]1CN(Cc2cccc(OC)c2OC)C[C@H]1C(=O)NC1CC1	none
CCN1CCN(CC(=O)NCc2ccc3[nH]c(-c4ccc(F)cc4)c(C)c3c2)CC1	KDM5B inh 32µM
O=C(CCn1nnc2ccccc21)OCC(=O)c1ccc(Cl)cc1	none
COc1ccc(NC(=O)c2cc3c(=O)[nH]c(C)cn3n2)cc1OC	none
CN(C)C(=O)c1cc2c(F)cccc2[nH]1	none
Cc1[nH]cnc1CN1CCNc2cc(Nc3ccccc3)ncc2C1	none
CN(CC(=O)NC(=O)NC1CC1)c1ccc(C(C)(C)C)cc1	none
CCCc1noc(-c2ccn3c(CNC(=O)c4cc5ccccc5[nH]4)nnc3c2)n1	none
CC1CCN(c2oc(-c3cccs3)nc2C#N)CC1	none
CCC1(N2CCN(S(=O)(=O)c3ccc4c(c3)CCCC4)CC2)CCN(C(=O)NC)C1 (stereo not given)	none
COc1ccc(C(=O)O)cc1S(=O)(=O)Nc1ccccc1SCC(F)(F)F	none
O=c1[nH]cccc1-c1nc2ccccc2[nH]1	none
CN(C)C[C@@H]1CN(c2ncccn2)C[C@H]1NC(=O)Cc1cccc(F)c1	KDM5B inh 25.1µM
Cc1noc(C)c1-c1cc(-c2cccc(CO)c2)cn2cncc12	KDM5B inh 35µM
Cc1ccc2c(c1)C(c1ccc(F)cc1)N(C(=O)CCc1ccccc1)CC(=O)N2 (stereo not given)	none
O=C(/C=C/c1ccc(Br)cc1)NC1CCCC1	none
Cc1ccccc1CNC(=O)CC(C)C	none
Cc1ccc(-n2ncnc2-c2cc3c(n(-c4ccccc4)c2=O)CC(C)(C)CC3=O)cc1	none
Cc1cccc(NC(=S)NCC2(C)CC(NC(=S)Nc3cccc(C)c3)CC(C)(C)C2)c1 (stereo not given)	none
COc1ccc(C2(C(=O)NC3CCCN(c4ncccn4)C3)CC2)cc1 (stereo not given)	KDM5B inh 22.4µM
CC1CC1C(=O)NCCC(=O)Nc1ccc(C#N)cc1 (stereo not given)	none
Cc1ccc(-c2cn3c(n2)CO[C@@H](CNC(=O)CCC(=O)O)C3)cc1	none
O=C(NCC1CC1)c1cccc(OC2CN(CC3CC=CCC3)C2)c1 (stereo not given)	none
N#CC(C(=O)CCC1CCCC1)C(=O)NCc1ccccc1 (stereo not given)	none
COc1ccc(CN2CCCCCNC(=O)CC2c2ccccc2)cc1Cn1ccnc1 (stereo not given)	none
O=c1c2nc(OCc3ccccc3)ccc2ncn1Cc1ccccn1	none
CN1CCC(N(C)CCN(C)C(=O)NCc2ccc(F)cc2)CC1	none
CN(Cc1ccccc1)C(=O)c1nc2ccccn2c1CNCCCOc1cccnc1	none
COc1cccc(NC(=O)Cn2nc3c(cc2=O)CCCCC3)c1	none
Cc1cccc(-c2cccc(NC(=O)C3CCCN(C(=O)c4cccc(C)n4)C3)c2)c1 (stereo not given)	none
Clc1ccccc1Nc1cnc2ccc(N3CCOCC3)nn12	KDM5B inh 32µM
O=S(=O)(c1ccc(OC(F)(F)F)cc1)N1CCN(Cc2ncc(-c3ccc(F)cc3)o2)CC1	none
COCCNc1ncccc1-c1noc([C@@H]2CCCN2CC(C)(C)C)n1	KDM5B inh 35.5µM
C[C@@H](NC(=O)C[C@@H]1c2nc(NC(=O)CC(C)(C)C)sc2C[C@@H]2[C@](C)(CO)[C@H](O)CC[C@]21C)c1ccccc1	none
O=C(CCc1nc2ccccc2s1)N1CCCC1c1nc(CCOCC2CC2)no1 (stereo not given)	none
Cc1ccc(-c2nn(CCC#N)c(=O)c3ccccc23)cc1	none
Cc1ccsc1-c1[nH]nc2ncc(-c3ccccc3F)nc12	none
CCOc1ccc(NC(=O)Cn2ccn3nc4c(c3c2=O)CCCC4)cc1	none
CCCCN1C(=O)C(CC(=O)Nc2ccc(F)c(F)c2)n2c1nc1ccccc12 (stereo not given)	none
CNc1ccc2c(cc1=O)[C@@H](NC)CCc1cc(OC)c(OC)c(OC)c1-2	none
COc1ccccc1C(NC(=O)c1csc(-c2ccco2)n1)c1nccn1C (stereo not given)	none
